# In the supplement of paper PMC8728848:
# Shown is part of a subset that was picked to be rich in the strongest signals.
# B1: LlpA (Burkholderia cenocepacia) (protein)
# chain: MGSSHHHHHHSSGLVPRGSHKILGSNETLSAGNVVYSDNGQYHLAMQTDGNLVVYGPTGAVWQSQTSGSGGNRAVMQGDGNLVIYRADNTAAWSSKTAHPGAFLAVQDDGNVVIYWPRPAWASNTSDPATQQSAESKYLASGSTMSAGQTVTVAQYMLVFQADGNLVLYKNGGNPIWSTGTQGKGATYAVMQSDGNFVIYAGSTALWSTKTNGANGAQLVLQSDGNLVIYAPTAAWSTKFGLVTAPTSTSTSNNGPGSGICVGVCPPHPLNGNPFSPVGVGTTGLGFPTPGYPGAAF
# Legend:
# Assay in all cases: glycan array binding signal (z-score within array); higher = stronger binding
# Settings in all cases: glycan notation: IUPAC condensed, linker removed
# [1] = target: Gal6S(b1-3)GlcNAc6S
# How it was run: (§1)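 Columns mapping to the same glycan were averaged after glycan names were converted to IUPAC-condensed notation. The data come from 3228 arrays in the Consortium for Functional Glycomics database, limited to those with an available protein sequence. Binding is reported as a within-array Z-score averaged across arrays of one protein sequence and across linkers.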
# [2] = target: GalNAc(a1-3)GalNAc(b1-3)Gal(a1-4)Gal(b1-4)GlcNAc
# How it was run: as §1
# [3] = target: Glc(a1-6)Glc(a1-6)Glc(a1-6)Glc
# How it was run: as §1
# [4] = target: GlcNAc(b1-2)Man(a1-3)[GlcNAc(b1-4)][GlcNAc(b1-2)Man(a1-6)]Man(b1-4)GlcNAc(b1-4)GlcNAc
# How it was run: as §1
# [5] = target: GlcNAc(b1-2)Man(a1-3)[GlcNAc(b1-4)][GlcNAc(b1-2)Man(a1-6)]Man(b1-4)GlcNAc(b1-4)[Fuc(a1-6)]GlcNAc
# How it was run: as §1
# [6] = target: GlcNAc(b1-2)[GlcNAc(b1-4)]Man(a1-3)[GlcNAc(b1-4)][GlcNAc(b1-2)[GlcNAc(b1-6)]Man(a1-6)]Man(b1-4)GlcNAc(b1-4)GlcNAc
# How it was run: as §1
# [7] = target: GlcNAc(b1-3)Gal(b1-3)GalNAc
# How it was run: as §1
# [8] = target: GlcNAc(b1-3)Gal(b1-4)GlcNAc
# How it was run: as §1
# [9] = target: GlcNAc(b1-3)Gal(b1-4)GlcNAc(b1-3)Gal(b1-4)GlcNAc(b1-2)[GlcNAc(b1-3)Gal(b1-4)GlcNAc(b1-3)Gal(b1-4)GlcNAc(b1-6)]Man(a1-6)[GlcNAc(b1-3)Gal(b1-4)GlcNAc(b1-3)Gal(b1-4)GlcNAc(b1-2)Man(a1-3)]Man(b1-4)GlcNAc(b1-4)[Fuc(a1-6)]GlcNAc
# How it was run: as §1
# [10] = target: GlcNAc(b1-3)Gal(b1-4)GlcNAc(b1-3)Gal(b1-4)GlcNAc(b1-3)Gal(b1-4)GlcNAc(b1-2)[GlcNAc(b1-3)Gal(b1-4)GlcNAc(b1-3)Gal(b1-4)GlcNAc(b1-3)Gal(b1-4)GlcNAc(b1-6)]Man(a1-6)[GlcNAc(b1-3)Gal(b1-4)GlcNAc(b1-3)Gal(b1-4)GlcNAc(b1-3)Gal(b1-4)GlcNAc(b1-2)Man(a1-3)]Man(b1-4)GlcNAc(b1-4)[Fuc(a1-6)]GlcNAc
# How it was run: as §1
# [11] = target: GlcNAc(b1-3)Gal(b1-4)GlcNAc(b1-3)Gal(b1-4)GlcNAc(b1-3)Gal(b1-4)GlcNAc(b1-3)Gal(b1-4)GlcNAc(b1-2)Man(a1-3)[GlcNAc(b1-3)Gal(b1-4)GlcNAc(b1-3)Gal(b1-4)GlcNAc(b1-3)Gal(b1-4)GlcNAc(b1-3)Gal(b1-4)GlcNAc(b1-2)Man(a1-6)]Man(b1-4)GlcNAc(b1-4)GlcNAc
# How it was run: as §1
# [12] = target: GlcNAc(b1-3)Gal(b1-4)GlcNAc(b1-3)Gal(b1-4)GlcNAc(b1-3)Gal(b1-4)GlcNAc(b1-3)Gal(b1-4)GlcNAc(b1-2)[GlcNAc(b1-3)Gal(b1-4)GlcNAc(b1-3)Gal(b1-4)GlcNAc(b1-3)Gal(b1-4)GlcNAc(b1-3)Gal(b1-4)GlcNAc(b1-6)]Man(a1-6)[GlcNAc(b1-3)Gal(b1-4)GlcNAc(b1-3)Gal(b1-4)GlcNAc(b1-3)Gal(b1-4)GlcNAc(b1-3)Gal(b1-4)GlcNAc(b1-2)Man(a1-3)]Man(b1-4)GlcNAc(b1-4)[Fuc(a1-6)]GlcNAc
# How it was run: as §1
# [13] = target: GlcNAc(b1-3)[GlcNAc(b1-6)]GalNAc
# How it was run: as §1
# [14] = target: Man(a1-2)Man(a1-2)Man(a1-6)[Man(a1-3)]Man
# How it was run: as §1
# [15] = target: Man(a1-2)Man(a1-3)[Man(a1-2)Man(a1-6)]Man(a1-6)[Man(a1-2)Man(a1-2)Man(a1-3)]Man
# How it was run: as §1
# [16] = target: Man(a1-3)[Man(a1-6)]Man(b1-4)GlcNAc(b1-4)GlcNAc
# How it was run: as §1
# [17] = target: Neu5Ac(a2-3)Gal(b1-3)GlcNAc(b1-2)[Neu5Ac(a2-3)Gal(b1-3)GlcNAc(b1-4)]Man(a1-6)[Neu5Ac(a2-3)Gal(b1-3)GlcNAc(b1-2)Man(a1-3)]Man(b1-4)GlcNAc(b1-4)GlcNAc
# How it was run: as §1
# [18] = target: Neu5Ac(a2-3)Gal(b1-4)[Fuc(a1-3)]GlcNAc
# How it was run: as §1
# [19] = target: Neu5Ac(a2-3)GalNAc(b1-4)GlcNAc
# How it was run: as §1
# [20] = target: Neu5Ac(a2-3)[GalNAc(b1-4)]Gal(b1-4)GlcNAc
# How it was run: as §1
# [21] = target: Neu5Ac(a2-6)Gal(b1-3)GlcNAc(b1-3)[Gal(b1-4)GlcNAc(b1-6)]Gal(b1-4)Glc
# How it was run: as §1
# [22] = target: Neu5Ac(a2-6)Gal(b1-4)GlcNAc
# How it was run: as §1
# [23] = target: Neu5Ac(a2-6)Gal(b1-4)GlcNAc(b1-2)Man(a1-3)[Man(a1-6)]Man(b1-4)GlcNAc(b1-4)GlcNAc
# How it was run: as §1
# [24] = target: Neu5Ac(a2-6)Gal(b1-4)GlcNAc(b1-3)Gal(b1-4)GlcNAc(b1-3)Gal(b1-4)GlcNAc(b1-2)Man(a1-3)[Neu5Ac(a2-6)Gal(b1-4)GlcNAc(b1-3)Gal(b1-4)GlcNAc(b1-3)Gal(b1-4)GlcNAc(b1-2)Man(a1-6)]GalNAc
# How it was run: as §1
# [25] = target: Neu5Ac(a2-6)Gal(b1-4)GlcNAc(b1-6)[Gal(b1-3)GlcNAc(b1-3)]Gal(b1-4)Glc
# How it was run: as §1
# [26] = target: Neu5Ac(a2-6)GalNAc(b1-4)GlcNAc6S
# How it was run: as §1
# [27] = target: Neu5Ac(b2-6)GalNAc
# How it was run: as §1
# [28] = target: Neu5Gc(a2-3)Gal(b1-4)GlcNAc
# How it was run: as §1
binder,measurement,setting,value
B1,glycan array binding signal (z-score),[1],-0.227
same,glycan array binding signal (z-score),[2],-0.419
same,glycan array binding signal (z-score),[3],0.011
same,glycan array binding signal (z-score),[4],0.686
same,glycan array binding signal (z-score),[5],-0.623
same,glycan array binding signal (z-score),[6],-0.839
same,glycan array binding signal (z-score),[7],0.088
same,glycan array binding signal (z-score),[8],-0.175
same,glycan array binding signal (z-score),[9],1.97
same,glycan array binding signal (z-score),[10],2.12
same,glycan array binding signal (z-score),[11],1.56
same,glycan array binding signal (z-score),[12],1.97
same,glycan array binding signal (z-score),[13],0.522
same,glycan array binding signal (z-score),[14],-0.239
same,glycan array binding signal (z-score),[15],0.07
same,glycan array binding signal (z-score),[16],-0.516
same,glycan array binding signal (z-score),[17],0.118
same,glycan array binding signal (z-score),[18],-0.785
same,glycan array binding signal (z-score),[19],-0.208
same,glycan array binding signal (z-score),[20],-0.447
same,glycan array binding signal (z-score),[21],-0.697
same,glycan array binding signal (z-score),[22],-0.538
same,glycan array binding signal (z-score),[23],0.308
same,glycan array binding signal (z-score),[24],1.99
same,glycan array binding signal (z-score),[25],0.132
same,glycan array binding signal (z-score),[26],0.676
same,glycan array binding signal (z-score),[27],-0.883
same,glycan array binding signal (z-score),[28],-0.079
